Compound activity: PubChem, National Center for Advancing Translational Sciences (NCATS)
Only some compounds are listed: those with a hit (about 1.1% of all), similar ones and a draw of the others.
12-LOX inh: inhibitors of human 12S-lipoxygenase ALOX12. P18054. purified 12hLO, xylenol orange hydroperoxide absorbance. Potency, µM (top dose mostly 108 µM), hits mostly inhibitors. 1.1% of 580,000 active. AID 1671190
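Purified human 12hLO (150 nM final) in 25 mM Hepes, 0.01% Triton X-100, pH 7.0 was preincubated 15 min at room temperature with compound. Then 40 uM arachidonic acid was added, 30 min. Hydroperoxide was read by Fe-XO absorbance ratio 573/405 nm.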
Glioma ERSR ind: inducers of ER stress response in human glioma cells; 0.02% of 420,000 active; AID 602332; Potency, µM, usual class: activators; U87-MG GRP78 promoter luciferase reporter, 16 h; further: series mostly up to about 76 µM; nearly all actives have a fitted effect of over 35% in size
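ERSR induction read as luciferase luminescence (Bright-Glo, 10 min at room temperature) in stably transfected human U87-MG glioma cells exposed to compounds for 16 h, using GRP78 as sensor.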
BCR signal inh: chronic active BCR signaling inhibition; ABC-DLBCL IkBa-CBG/CBR reporter, luminescence ratio, 4 h; Potency, µM (highest dose often 46.1 µM), actives largely listed as inhibitors; 0.05% of 340,000 active; AID 493014; active means well fitted inhibition curve with a large enough effect in the signal ratio, with a control signal flat, not every such curve was filed as active; inconclusive means small, poorly fitted or top-dose-only effect, or effect the other way, or a change in a side signal; the % refers to the signal ratio
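Compounds up to 46 uM were incubated four hours with TMD8 cells whose green CBG68 luciferase is fused to IkappaBalpha; red CBR luminescence normalised the signal, and concentration-effect curves were fitted to fusion, red and ratio data.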
Anesthetic bind: binds horse apoferritin like a general anesthetic; apoferritin/1-aminoanthracene competitive binding, fluorescence; Potency, µM (titrated, usually from 77.5 µM), usual class: inhibitors; 0.074% of 350,000 active; further: nearly all actives have a fitted effect of over 20% in size
Target sequence (P02791 2-175 limits assumed): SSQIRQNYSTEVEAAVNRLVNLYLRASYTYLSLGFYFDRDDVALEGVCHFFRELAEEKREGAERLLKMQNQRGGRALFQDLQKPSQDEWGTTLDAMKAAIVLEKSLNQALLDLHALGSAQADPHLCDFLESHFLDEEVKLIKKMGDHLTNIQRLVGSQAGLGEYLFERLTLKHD
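In PBS, apoferritin at 10 uM is loaded with 1-AMA from a 50% saturated solution. After 10 min of compound exposure at ambient temperature, reduced 535 nm fluorescence indicates probe displacement.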
A number is an active result; n = inactive; u = inconclusive; x = not tested or not shown; ! = not confirmed by another sample; [ ] = remark or other dose. Unless noted, the call rests on the fitted dose curve; in most records, active means well fitted curve in the direction sought with a large enough effect; inconclusive means small, poorly fitted or top-dose-only effect, or another doubt; inactive means no such curve, though single readings can be large; an effect the other way counts as inactive or inconclusive.

SMILES	12-LOX inh	Glioma ERSR ind	BCR signal inh	Anesthetic bind
COc1ccccc1N1CCN([C@@H]2[C@H](O)[C@H](CO)O[C@@H]2CN(Cc2ccc(F)cc2)Cc2ccc(F)cc2)CC1	28µM	x	x	x
CCCN=C1N/C(=C\c2ccco2)C(=O)N1c1ccccc1	u	n	n	n
CC(C)(C)NC(=O)C(c1ccc(-c2ccccc2)cc1)n1c(=O)c(-c2ccccc2)nc2ccccc21 (configuration not stated)	n	x	x	x
N#C/C(=N\Nc1cccc([N+](=O)[O-])c1)C(=O)c1ccc(Br)cc1	40µM	n	n	n
CCC(C(=O)NCc1ccc(C)cc1)c1ccccc1 (configuration not stated)	25.1µM	n	n	n
COc1ccc(CNCCc2ccc([N+](=O)[O-])cc2)c(OC)c1OC	7.9µM	n	n	n
CC(=O)C1=C(C)N(Cc2ccc(Cl)cc2)C(=S)NC1c1ccccc1 (configuration not stated)	45µM	x	x	x
O=C(CN1CCN(c2ncccc2C(F)(F)F)CC1)NC1CC1	n	x	x	x
COc1ccccc1CC(=O)N1CCC2(CC1)NC(=O)N(c1cccc(F)c1)N2	1.8µM	x	x	x
C#CCNC(=O)c1nccnc1N	n	x	x	x
Cc1oc(-c2cccc(Cl)c2)nc1CN1CCN(C(=O)c2ccco2)CC1	35µM	x	x	x
NNc1ccc(Cc2ccc(NN)cc2)cc1	20µM	x	x	x
Cc1ccc(-c2cc(C(=O)Nc3cc(F)ccc3F)c3ccccc3n2)o1	7.9µM	x	x	x
Cc1cc(C)c2c(=O)n(CC(=O)Nc3cccc(F)c3)sc2n1	u	n	u	n
COc1ccc(NS(=O)(=O)c2ccc(-c3n[nH]c(=S)n3Cc3ccccc3)cc2)cc1	u	n	n	n
CC(C)N1CCN(Cc2ccccc2C#Cc2ccccc2)CC1CCO (configuration not stated)	n	x	x	x
O=C(/C=C/c1ccccc1)CC(O)(c1ccccc1)C(F)(F)C(F)F (configuration not stated)	n	11µM	u	u
Cc1ccccc1-n1c(SCC(=O)Nc2ccc(Cl)cc2Cl)nc(O)cc1=O	6.3µM	n	x	n
CCC(=O)Nc1ccc2oc(-c3ccc(OC)c(Br)c3)nc2c1	n	x	x	x
c1ccc(OCCn2c(COc3ccccc3)nc3ccccc32)cc1	n	n	x	n
O=c1n(-c2ccc(Cl)cc2)nc2n1CCN(Cc1cccc3ccccc13)C2	n[6.33 µM]	x	x	x
Cc1ccc(-c2cc(-c3ccc(Cl)cc3)c(C#N)c(N)n2)o1	u	n	n	n
COC(=O)CN=Cc1c(C)[nH]n(-c2ccccc2)c1=O	n	n	n	n
CCN1CCN(CCOc2ccc3c(=O)c(-c4ccccc4)c(C)oc3c2)CC1	n	x	x	x
COCc1ccc(C(=O)NC(C)c2ccc(F)cc2F)cc1 (configuration not stated)	n	x	x	x
SMILES	12-LOX inh	Glioma ERSR ind	BCR signal inh	Anesthetic bind
CC(=O)NC1(C)CCN(Cc2cnc(-c3cccc(F)c3)s2)CC1	50µM	x	x	x
Cc1cnc(NC(=O)C(C)(C)Oc2cc(Cl)ccc2Cl)s1	n	x	x	x
CC(=O)NC1(C)CCN(Cc2ccccc2-c2ccccc2Oc2ccccc2)C1 (configuration not stated)	35µM	x	x	x
CCOc1ccc(C(C)=O)cc1COC(=O)/C(=C\c1ccccc1)NC(C)=O	n	x	x	x
COc1ccc(-c2oc3ccccc3c(=O)c2OC(C)=O)cc1	u	n	n	n
CCc1ccc(N2NC(=O)/C(=C/C=C/c3ccco3)C2=O)cc1	28µM	n	n	n
Cc1ccc(-c2nc3ccccc3n2CCNC(=O)Nc2cccc(F)c2)cc1	n	x	x	x
NCc1oc(-c2ccccc2)cc1C(=O)O	10µM	n	u	n
Cc1cc(C)cc(-n2nnnc2SCc2nc3ccsc3c(=O)[nH]2)c1	n	x	x	x
COC1/C=C\OC2(C)Oc3c(C)c(O)c4c(c3C2=O)C2(C=C(NC(=O)/C(C)=C\C=C/C(C)C(O)C(C)C(O)C(C)C(OC(C)=O)C1C)C4=O)OCC(=O)O2 (configuration not stated)	5µM	x	x	x
NC(=O)C1CCCN(c2nc(-c3cccs3)nc3ccccc23)C1 (configuration not stated)	n	x	x	x
CC1(C(=O)OCC(=O)c2ccc(Br)cc2)CC1(Cl)Cl (configuration not stated)	n	x	x	x
O=C(O)c1c(Cl)c(Cl)c(Cl)c(Cl)c1-c1c2cc(I)c(=O)c(I)c-2oc2c(I)c(O)c(I)cc12	0.863µM	n	x	u
O=C(Cc1cccs1)Nc1nnc(Cc2ccccc2)s1	45µM	n	u	n
COc1ccc(CNC(=O)Cc2ccc(NC(=O)C3=C(C)OCCS3)cc2)cc1	n	n	20µM	n
CCOCCOC(C)C(=O)N(CC(=O)OCC)CC(C)C (configuration not stated)	n	x	x	x
Cc1ncc(CN2CCCC2C(=O)Nc2ccc(-c3cccc(F)c3)cc2)n1C (configuration not stated)	n	x	x	x
CCCCCNC(=O)C(c1ccnc2ccccc12)n1c(=O)c(-c2ccccc2)nc2ccccc21 (configuration not stated)	n	x	x	x
S=C(NCCc1ccccc1)Nc1ccc(Nc2ccccc2)cc1	u	n	u	n
COC(=O)c1ccccc1NC(=O)c1ccc(COc2cccc3ccccc23)o1	45µM	n	u	n
CC1CC1CNC(=O)c1nccnc1N (configuration not stated)	n	x	x	x
C/C(Cl)=C/C[N+]1(CC#Cc2cccc3ccccc23)CCOCC1	n	x	x	x
CCCCCOc1ccc(NS(C)(=O)=O)cc1	n	n	u	u
COc1cc(CN2CCC(C)(NC(C)=O)CC2)cc(Nc2ccccc2)c1	13µM	x	x	x
Cc1[nH]n(-c2ccccc2)c(=S)c1C=NCCCN=Cc1c(C)[nH]n(-c2ccccc2)c1=S	11.2µM	n	u	n
SMILES	12-LOX inh	Glioma ERSR ind	BCR signal inh	Anesthetic bind
FC(F)(F)c1ccccc1Cc1c(-c2ccc(Cl)cc2)nc2ccc(Br)cn12	40µM	n	x	x
Cc1c(Cl)cccc1N=Cc1ccc(C=Nc2cccc(Cl)c2C)cc1	n	x	x	x
O=C(Cn1nc2c(cc1=O)CCCC2)NC1CCCc2c1[nH]c1ccccc21 (configuration not stated)	35µM	x	x	x
O=C(NC1CCCC1)c1cc2nc(-c3ccco3)cc(C(F)(F)F)n2n1	n	n	n	n
CC(=O)Oc1c(-c2ccc(Br)o2)oc2ccccc2c1=O	35.5µM	n	n	n
COc1ccc(NC(=O)c2cnc(SC)nc2C(F)(F)F)c(OC)c1	n	x	x	x
Cc1cccc(OCC(=O)Nc2ccc(S(=O)(=O)Nc3onc(C)c3C)cc2)c1C	40µM!	n	n	n
Cc1ccc(-c2cc(-c3ccc(C)o3)nc(N)c2C#N)cc1	1µM	n	n	n
CC(/C=C1\SC(=S)N(CCCC(=O)Nc2ccc(C(=O)O)cc2)C1=O)=C\c1ccccc1	44.7µM	n	u	n
Cc1ccc(-c2cc(C(=O)OC(C)C(=O)NC(=O)NC3CCCC3)c3ccccc3n2)o1 (configuration not stated)	4µM	x	x	x
CCC(C)NC(=O)NC1CCN(c2nc3ccccc3n(C)c2=O)CC1 (configuration not stated)	n	x	x	x
NC(=S)N/N=C/C1=C(c2ccccc2)C2C=CC1C2 (configuration not stated)	8.9µM	x	x	x
O=C(O)C(c1c[nH]c2ccccc12)N1CCN(Cc2ccc(Cl)cc2Cl)CC1 (configuration not stated)	n	x	x	x
Cc1cc2c(c(=O)n(-c3ccccc3)c(=O)n2CC(=O)Nc2ccccc2F)n1C	45µM	x	x	x
O=C(Nc1ccccn1)c1cc(-c2ccc(Cl)s2)nc2ccccc12	n	n	n	x
Cc1cc(C)cc(NC(=S)N(Cc2ccc(Cl)cc2)Cc2ccc(C(=O)O)cc2)c1	35.5µM	u	u	n
Cc1ccc(NC(=O)COC(=O)CN2CSCC2=O)cc1C	n	n	u	n
